Source: PubChem BioAssay (EPA / NIEHS)
Activity calls are given as the source filed them. Rule for the calls: active = hit-call score of the fitted dose curve at least 0.9, where 1 is the maximum; inactive = score below 0.9.

experiment: CCTE_Shafer_MEA_dev_per_burst_spike_percent: CCTE's Neural Network Formation Assay for Percent of Spikes in a Burst, Shafer Lab (AID 2284032)
Procedure: CCTE_Shafer_MEA_dev assay is conducted using Axion Biosystems 48 well microelectrode array (MEA) plates and Maestro recording system. Each well of the MEA plate contains a grid of 16 microelectrodes embedded in the culture surface. Electrically active cells, such as neurons, can be cultured over the electrodes, and electrical activity in these cells can be recorded extracellularly. The spontaneous firing of neurons is captured from each electrode on a microsecond timescale providing both temporally and spatially precise data. […] The CCTE_Shafer_MEA_dev assay uses primary cultures of rat cortical neurons. Recordings are made on days post-plating 5, 7, 9 and 12. As these cultures mature over time, neural networks develop functional activity and form cohesive networks in which electrical activity can be highly coordinated. CCTE_Shafer_MEA_dev_per_burst_spike_percent is 1 of 19 assay components of the CCTE_Shafer_MEA_dev assay. It measures the percentage of spikes (action potential firings) in a single-electrode burst (temporally-clustered group of spikes) as the total number spikes in bursts divided by the total number of spikes during a recording in a microelectrode array (MEA) using Axion Biosystems Maestro 768 channel amplifier with the AxIS adaptive spike detector. The percent of spikes in bursts is averaged across the actively bursting electrodes to report a well-mean value. To collapse across multiple recordings made on days post-plating 5, 7, 9 and 12, the trapezoidal area-under-the-curve of the component is calculated.Data from the assay component CCTE_Shafer_MEA_dev_per_burst_spike_percent was analyzed into 1 assay endpoint. This assay endpoint, CCTE_Shafer_MEA_dev_per_burst_spike_percent, was analyzed in the negative analysis fitting direction relative to DMSO as the negative control and baseline of activity. Using a type of functional reporter, gain or loss-of-signal activity can be used to understand electrical activity.
On the day prior to culture, each well was coated thoroughly with 150 uL of 0.05% polyethyleneimine (PEI, Sigma Cat P3143) in 50 mM HEPES (Sigma Cat H7523) at a pH of 8. The plate was incubated at 37C for one hour. PEI was rinsed out with 500 uL of sterile water three times. Plates were stored at 4C until the day of culture. This culture was plated at a seeding density of 1.5 x 10^5 cells/well on a 48-well MEA plate, prepared as described above. Cells were administered via a 25 uL media/laminin ([…]; Sigma Cat L2020-1MG) drop directly onto the microelectrode array, as adding the cells with the laminin results in better attachment than pre-coating with laminin. After 2 hours, an additional 475 uL of cortical media was added and the cells returned to the incubator. Exposure starts at day 0 of plating and is continued over twelve days of network development until the experiment is terminated. Cells are fed with fresh medium on DIV 5 and 9, following the recordings on those days. The entire volume of media in the well is exchanged and any vehicle or compound treatment is renewed. Complete details are found in OP-NHEERL/ISTD/SBB/TJS/2015-03-r0 (available on request, email shafer.tim@epa.gov). Measurement of the electrical activity is non-invasive, and recordings can be made from the same plate over multiple different days of the culture. In cortical neurons, this allows for the measurement of extracellular action potentials over the period during which networks form in the MEA plate.

| Structure (SMILES) | AC50 | outcome |
| --- | --- | --- |
| CC[C@H](C)C(=O)O[C@H]1C[C@@H](C)C=C2C=C[C@H](C)[C@H](CC[C@@H]3C[C@@H](O)CC(=O)O3)[C@H]21 | 10000 nM (active) | – |
| CNCc1ccc(NC(=O)c2c[nH]c3c2C(=O)CCC3)cc1 | 1980 nM (active) | – |
| COc1ccc(-n2nc(C(F)F)cc2-c2ccc(S(C)=O)cc2)cc1 (stereo not given) | – | inactive |
| Nc1nc2ncc(CNc3ccc(C(=O)N[C@@H](CCC(=O)O)C(=O)O)cc3)nc2c(=O)[nH]1 | – | inactive |
| Cn1c(=O)c2c(ncn2C)n(C)c1=O | – | inactive |
| CCC(C)(C)C(=O)O[C@H]1C[C@@H](C)C=C2C=C[C@H](C)[C@H](CC[C@@H]3C[C@@H](O)CC(=O)O3)[C@H]21 | 2740 nM (active) | – |
| NC(=O)NO | – | inactive |
| O=C1CCC(N2C(=O)c3ccccc3C2=O)C(=O)N1 (stereo not given) | – | inactive |
| O=P(OC(CCl)CCl)(OC(CCl)CCl)OC(CCl)CCl | – | inactive |
| CC[C@H]1OC(=O)[C@H](C)[C@@H](O[C@H]2C[C@@](C)(OC)[C@@H](O)[C@H](C)O2)[C@H](C)[C@@H](O[C@@H]2O[C@H](C)C[C@H](N(C)C)[C@H]2O)[C@](C)(O)C[C@@H](C)C(=O)[C@H](C)[C@@H](O)[C@]1(C)O | – | inactive |
